Values joined by “and” are separate entries in the source; they are usually repeats but may differ in a detail not shown here. Identical values can stand only once. In all, about 5,500 compounds went through this assay and about 2,000 (36%) were called active. About 18% were inconclusive and are not listed. No stated cut-off is given here; in the data, active means normalized growth mostly below about 0.91 (no sharp cut-off); inconclusive means no clear call, values can overlap the other calls; inactive means mostly above about 0.92. The list shows a part of the results.
Test: chemical genetic growth profiling, strain panel (AID 1159580);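 further: tested at 20 µM; growth read once vehicle control cultures reached saturation at 30 °C; 1 = growth at the plate median or of vehicle wells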
Details: S. cerevisiae deletion strains, growth OD

Measured: normalized growth

NC(C(=O)O)C(O)C(=O)O (stereo not drawn)
inactive: locus YAL013W, strain DEP1, stronger effect = lower value 1.04 | locus YAL021C, strain ccr4, stronger effect = lower value 0.941 | locus YAL026C, strain drs2, stronger effect = lower value 0.998 | locus YAL030W, strain snc1, stronger effect = lower value 0.98 | locus YBL061C, strain skt5, stronger effect = lower value 0.996 | locus YBR009C, strain hhf1, stronger effect = lower value 0.955 | locus YBR021W, strain FUR4, stronger effect = lower value 0.993 | locus YBR023C, strain chs3, stronger effect = lower value 0.994 | locus YBR171W, strain sec66, stronger effect = lower value 0.997 | locus YBR229C, strain ROT2, stronger effect = lower value 1.01 | locus YBR231C, strain swc5, stronger effect = lower value 1.03 | locus YBR279W, strain paf1, stronger effect = lower value 0.993 | locus YCL011C, strain gbp2, stronger effect = lower value 0.98 | locus YCL016C, strain dcc1, stronger effect = lower value 0.978 | locus YCL029C, strain bik1, stronger effect = lower value 1.03 | locus YCL061C, strain MRC1, stronger effect = lower value 1 | locus YCL069W, strain vba3, stronger effect = lower value 0.991 | locus YCR088W, strain abp1, stronger effect = lower value 1 | locus YDL005C, strain med2, stronger effect = lower value 0.982 | locus YDL035C, strain GPR1, stronger effect = lower value 1.02 | locus YDL040C, strain nat1, stronger effect = lower value 0.996 | locus YDL074C, strain BRE1, stronger effect = lower value 1.02 | locus YDL101C, strain DUN1, stronger effect = lower value 1.02 | locus YDL134C, strain PPH21, stronger effect = lower value 1.01 | locus YDL185W, strain tfp1, stronger effect = lower value 1.02 | locus YDL192W, strain arf1, stronger effect = lower value 1.02 | locus YDR001C, strain nth1, stronger effect = lower value 0.97 | locus YDR069C, strain doa4, stronger effect = lower value 0.969 | locus YDR101C, strain arx1, stronger effect = lower value 1.04 | locus YDR137W, strain rgp1, stronger effect = lower value 0.982 | locus YDR159W, strain sac3, stronger effect = lower value 1.05 | locus YDR162C, strain NBP2, stronger effect = lower value 1.04 | locus YDR195W, strain ref2 0.973 | locus YDR297W, strain sur2, stronger effect = lower value 0.994 | locus YDR318W, strain mcm21, stronger effect = lower value 1.01 | locus YDR334W, strain swr1, stronger effect = lower value 0.983 | locus YDR335W, strain msn5, stronger effect = lower value 0.986 | locus YDR388W, stronger effect = lower value 1.02 | locus YDR392W, strain spt3, stronger effect = lower value 0.91 | locus YDR502C, strain sam2, stronger effect = lower value 1.03 | locus YEL003W, strain gim4, stronger effect = lower value 0.999 | locus YEL037C, strain rad23, stronger effect = lower value 0.983 | locus YEL061C, strain CIN8 (second series), stronger effect = lower value 0.99 | locus YEL061C, strain CIN8, stronger effect = lower value 1.01 | locus YER015W, strain faa2, stronger effect = lower value 0.997 | locus YER016W, strain bim1, stronger effect = lower value 0.991 | locus YER110C, stronger effect = lower value 1.03 | locus YER111C, strain swi4, stronger effect = lower value 0.994 | locus YER155C, strain BEM2 (second series), stronger effect = lower value 1.03 | locus YER155C, strain BEM2, stronger effect = lower value 0.983 | locus YER167W, strain BCK2, stronger effect = lower value 1.01 | locus YFR010W, strain ubp6, stronger effect = lower value 0.986 | locus YGL078C, strain dbp3, stronger effect = lower value 1.02 | locus YGL086W, strain mad1, stronger effect = lower value 1 | locus YGL167C, strain pmr1, stronger effect = lower value 0.969 | locus YGL173C, strain kem1, stronger effect = lower value 0.999 | locus YGL227W, strain vid30, stronger effect = lower value 0.997 | locus YGL240W, strain doc1, stronger effect = lower value 1 | locus YGL248W, strain PDE1, stronger effect = lower value 1.02 | locus YGL253W, strain hxk2, stronger effect = lower value 1.02 | locus YGR078C, strain PAC10, stronger effect = lower value 1.02 | locus YGR135W, strain pre9, stronger effect = lower value 1.01 | locus YGR252W, strain gcn5, stronger effect = lower value 0.999 | locus YHR013C, strain ard1, stronger effect = lower value 0.969 | locus YHR027C, strain rpn1, stronger effect = lower value 0.991 | locus YHR030C, strain SLT2, stronger effect = lower value 1 and 1.03 | locus YHR079C, strain IRE1 (second series), stronger effect = lower value 1.02 | locus YHR079C, strain IRE1, stronger effect = lower value 1.03 | locus YHR094C, strain hxt1, stronger effect = lower value 1.02 | locus YHR129C, strain ARP1, stronger effect = lower value 1.01 | locus YHR142W, strain chs7, stronger effect = lower value 0.983 | locus YHR200W, strain rpn10, stronger effect = lower value 1.02 | locus YIL066C, strain RNR3, stronger effect = lower value 1.02 | locus YIL073C, strain SPO22, stronger effect = lower value 1.09 | locus YIL125W, strain kgd1, stronger effect = lower value 1.01 | locus YIR030C, strain dcg1, stronger effect = lower value 1.02 | locus YJL092W, strain hpr5, stronger effect = lower value 0.986 | locus YJL095W, strain BCK1 (second series), stronger effect = lower value 0.993 | locus YJL095W, strain BCK1, stronger effect = lower value 1.03 and 1.06 | locus YJL115W, strain asf1, stronger effect = lower value 0.965 | locus YJL129C, strain trk1, stronger effect = lower value 1.02 | locus YJL134W, strain LCB3, stronger effect = lower value 1.01 | locus YJL154C, strain vps35, stronger effect = lower value 0.987 | locus YJL164C, strain tpk1, stronger effect = lower value 0.96 | locus YJL166W, strain qcr8, stronger effect = lower value 0.988 | locus YJL168C, strain set2, stronger effect = lower value 1.01 | locus YJL187C, strain SWE1 (second series), stronger effect = lower value 1.03 | locus YJR043C, strain POL32, stronger effect = lower value 1.02
